According to PubChem BioAssay AID1159580 (chemical genetic matrix, 2015):
In all, about 5,500 compounds went through this assay and about 2,000 (36%) were called active. Roughly 18% stayed inconclusive and do not appear here. No stated cut-off is given here; in the data, active means normalized growth mostly below about 0.91 (no sharp cut-off); inconclusive means no clear call, values can overlap the other calls; inactive means mostly above about 0.92. This is one part of the list.

Assay: chemical genetic growth profiling, strain panel (AID 1159580);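 further: tested at 20 µM; growth read once vehicle control cultures reached saturation at 30 °C; 1 = growth at the plate median or of vehicle wells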
Conditions: S. cerevisiae deletion strains, growth OD

Measured: normalized growth

NC(CP(=O)(O)O)C(=O)O (centres undefined)
inactive: locus YAL040C, strain CLN3, stronger effect = lower value 1.09 | locus YCL061C, strain MRC1 (second series), stronger effect = lower value 0.998 | locus YER002W, strain NOP16, stronger effect = lower value 1.03 | locus YNL153C, strain GIM3, stronger effect = lower value 1.04 | locus YNL175C, strain NOP13, stronger effect = lower value 1.01 | locus YNL197C, strain WHI3, stronger effect = lower value 1.01 | locus YNL224C, strain SQS1, stronger effect = lower value 1.01 | locus YOR083W, strain WHI5 (second series), stronger effect = lower value 1.01 | locus YPL055C, strain LGE1, stronger effect = lower value 1.02
